PubChem BioAssay (Tox21)
Inconclusive results are not listed. Active and inactive are the calls of the source. The call rests on the fitted dose curve.

Experiments:
[1] = biological target: Acetylcholinesterase (Homo sapiens) (UniProt P22303); assay: Acetylcholinesterase (AChE) small molecule antagonists: colormetric cell-based qHTS assay (AID 1347395); further: nearly all actives have a fitted effect of over 30% in size; further: potency means the concentration at half of the fitted maximal effect
In short: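 Quantitative HTS in attached SH-SY5Y cells: 30 min compound exposure, then 90 min with acetylthiocholine and DTNB at 37 C; colour from thiocholine reports AChE activity.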

[2] = biological target: Acetylcholinesterase (Homo sapiens) (UniProt P22303); assay: Acetylcholinesterase (AChE) small molecule antagonists: enzyme-based qHTS assay (AID 1347397); conditions: Potency: AChE enzyme activity inhibition; outcome: AChE enzyme activity inhibition; further: nearly all actives have a fitted effect of over 55% in size
In short: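 First, recombinant human AChE (50 mU/mL as dispensed) received test compound or DMSO. Second, plates stood 30 min at room temperature. Third, DTNB and acetylthiocholine were added, followed by 10 min at room temperature and colorimetric detection.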

[3] = biological target: Acetylcholinesterase (Homo sapiens) (UniProt P22303); assay: Acetylcholinesterase (AChE) small molecule antagonists: fluorescence cell-based qHTS assay (AID 1347398); conditions: Potency: AChE activity; outcome: AChE activity; further: nearly all actives have a fitted effect of over 50% in size; further: potency means the concentration at half of the fitted maximal effect
In short: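 Homogeneous quantitative HTS format. SH-SY5Y cells seeded at 2,000 per well settle overnight at 37 C. Compound pretreatment runs 30 min (37 C, 5% CO2); substrate/probe mix then reacts 40 min at RT before reading 490/520 nm.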

[4] = biological target: Acetylcholinesterase (Homo sapiens) (UniProt P22303); assay: Acetylcholinesterase (AChE) small molecule antagonists: enzyme-based qHTS assay with human liver microsomes (AID 1347399); conditions: Potency: qHTS inhibition; outcome: qHTS inhibition; further: nearly all actives have a fitted effect of over 60% in size
In short: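 Recombinant human AChE (50 mU/mL in the enzyme mix) and human liver microsomes (0.25 mg/mL final) were preincubated with compound and NADPH (0.25 mg/mL final) for 30 min at 37 C. Acetylthiocholine/DTNB was then added; thiocholine was read colorimetrically after 10 min at room temperature.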
On the % scale 0 is the no-effect control and ±100 the full control effect.

Chain of Acetylcholinesterase (Homo sapiens) (P22303 whole entry, looked up): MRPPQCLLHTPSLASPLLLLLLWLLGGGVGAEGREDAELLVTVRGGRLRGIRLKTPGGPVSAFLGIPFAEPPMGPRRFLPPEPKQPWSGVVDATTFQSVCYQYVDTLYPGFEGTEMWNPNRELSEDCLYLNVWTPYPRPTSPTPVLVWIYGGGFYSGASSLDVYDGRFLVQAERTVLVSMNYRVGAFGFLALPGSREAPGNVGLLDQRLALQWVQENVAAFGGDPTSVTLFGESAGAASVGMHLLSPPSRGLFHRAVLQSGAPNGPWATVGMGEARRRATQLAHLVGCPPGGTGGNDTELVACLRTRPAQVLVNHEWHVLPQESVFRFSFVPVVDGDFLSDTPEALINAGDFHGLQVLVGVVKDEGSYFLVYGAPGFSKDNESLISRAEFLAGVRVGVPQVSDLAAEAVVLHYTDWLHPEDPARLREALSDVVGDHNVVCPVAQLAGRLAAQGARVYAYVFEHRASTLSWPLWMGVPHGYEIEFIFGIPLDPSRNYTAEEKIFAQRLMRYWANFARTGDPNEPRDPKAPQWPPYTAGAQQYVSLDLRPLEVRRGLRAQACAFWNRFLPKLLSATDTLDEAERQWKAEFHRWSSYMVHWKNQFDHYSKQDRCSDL

C=CC(=C)CC/C=C(\C)CCC=C(C)C
inactive: activity, negative = inhibition [1] -2.99% [at 23.6 µM] | activity change, negative = inhibition [2] 0.554% [at 23.6 µM] | activity change, negative = inhibition [3] -5.88% [at 23.8 µM] | activity change, negative = inhibition [4] -0.162% [at 23.6 µM]

S=C(SSSSSSC(=S)N1CCCCC1)N1CCCCC1
inactive: activity, negative = inhibition [1] -0.568% [at 23.6 µM] | activity change, negative = inhibition [2] 0.13% [at 23.6 µM] | activity change, negative = inhibition [3] -3% [at 23.8 µM] | activity change, negative = inhibition [4] -2.6% [at 23.6 µM]

COc1ccc(OC)c(OC)c1
inactive: Potency [1] | Potency [2] | Potency [3] | Potency [4]

CC(C)(C)C(=O)O
inactive: Potency [1] | Potency [2] | Potency [3] | Potency [4]

CCCCc1ccc(N)cc1
inactive: Potency [1] | Potency [2] | Potency [3] | Potency [4]

CCCc1ccc(N)cc1
inactive: Potency [1] | Potency [2] | Potency [3] | Potency [4]

O=C(O)c1cccc(C(=O)O)c1C(=O)O
inactive: Potency [1] | Potency [2] | Potency [3] | Potency [4]

CC1(C)CCC(C)(C)c2cc(C(=O)Nc3ccc(C(=O)O)cc3)ccc21
inactive: Potency [1] | Potency [2] | Potency [3] | Potency [4]

COCCCOCCCOC
inactive: Potency [1] | Potency [2] | Potency [3] | Potency [4]

CC(C)COC(=O)c1ccc(O)cc1
inactive: Potency [1] | Potency [2] | Potency [3] | Potency [4]

CC1=CCC(=C(C)C)CC1
inactive: Potency [1] | Potency [2] | Potency [3] | Potency [4]

CC(=O)c1ccc[nH]1
inactive: Potency [1] | Potency [2] | Potency [3] | Potency [4]

CCCCCCCC/C=C\CCCCCCCC(=O)OCC
inactive: Potency [1] | Potency [2] | Potency [3] | Potency [4]

Cc1ccc(-c2ccccc2)cc1
inactive: Potency [1] | Potency [2] | Potency [3] | Potency [4]

CCCCCc1ccco1
inactive: Potency [1] | Potency [2] | Potency [3] | Potency [4]

CC(CC=O)CC(C)(C)C (centres undefined)
inactive: Potency [1] | Potency [2] | Potency [3] | Potency [4]

NC(=S)N/N=C/c1cccnc1
inactive: Potency [1] | Potency [2] | Potency [3] | Potency [4]

CC(=O)c1ccc2c(c1)N(CCCN1CCC(CCO)CC1)c1ccccc1S2
inactive: Potency [2] | Potency [4]
active: Potency [1] 38.9 µM | Potency [3] 17.4 µM

CCCCC1C(=O)N(c2ccccc2)N(c2ccc(O)cc2)C1=O (centres undefined)
inactive: Potency [1] | Potency [2] | Potency [3] | Potency [4]

CCOC(=O)CC(=O)c1cc(F)c(Cl)nc1Cl
inactive: Potency [1] | Potency [2] | Potency [3] | Potency [4]

COc1ccnc(CS(=O)c2nc3ccc(OC(F)F)cc3[nH]2)c1OC (centres undefined)
inactive: Potency [1] | Potency [2] | Potency [3] | Potency [4]

COc1ccc2cc(CCC(C)=O)ccc2c1
inactive: Potency [1] | Potency [2] | Potency [3] | Potency [4]

O=C1OC(=O)C2CCCCC12 (centres undefined)
inactive: Potency [1] | Potency [2] | Potency [3] | Potency [4]

C=CC(C)(CCC=C(C)C)OC=O (centres undefined)
inactive: Potency [1] | Potency [2] | Potency [3] | Potency [4]

CCCCCCCOC(=O)c1ccccc1C(=O)OCCCCCCC
inactive: Potency [1] | Potency [2] | Potency [3] | Potency [4]

O=c1c(-c2ccccc2)c1-c1ccccc1
inactive: Potency [1] | Potency [2] | Potency [3] | Potency [4]

C[Si]1(C)O[Si](C)(C)O[Si](C)(C)O1
inactive: Potency [1] | Potency [2] | Potency [3] | Potency [4]

CC[C@@]1(c2ccccc2)NC(=O)N(C)C1=O
inactive: Potency [1] | Potency [2] | Potency [3] | Potency [4]

Cc1cscn1
inactive: Potency [1] | Potency [2] | Potency [3] | Potency [4]

CC(C)(O)c1ccc(C(C)(C)O)cc1
inactive: Potency [1] | Potency [2] | Potency [3] | Potency [4]

CCNc1nc(NC(C)CC)nc(OC)n1 (centres undefined)
inactive: Potency [1] | Potency [2] | Potency [3] | Potency [4]

CC(C)Nc1nc(N)nc(Cl)n1
inactive: Potency [1] | Potency [2] | Potency [3] | Potency [4]

Cc1ccccc1C#N
inactive: Potency [1] | Potency [2] | Potency [3] | Potency [4]

O=c1[nH]c(=O)n([C@H]2C[C@H](O)[C@@H](CO)O2)cc1I
inactive: Potency [1] | Potency [2] | Potency [3] | Potency [4]

O=C(CS)OCCOC(=O)CS
inactive: Potency [1] | Potency [2] | Potency [3] | Potency [4]

O=c1cccccc1O
inactive: Potency [1] | Potency [2] | Potency [3] | Potency [4]

CC(C)=CCC/C(C)=C/CC/C(C)=C/CCC(=O)OC/C=C(\C)CCC=C(C)C
inactive: Potency [1] | Potency [2] | Potency [3] | Potency [4]

CC/C=C\CCOC(=O)c1ccccc1
inactive: Potency [1] | Potency [2] | Potency [3] | Potency [4]

CC(C)(O)c1ccccc1CC[C@@H](SCC1(CC(=O)O)CC1)c1cccc(/C=C/c2ccc3ccc(Cl)cc3n2)c1
inactive: Potency [1] | Potency [2] | Potency [3] | Potency [4]

CC(C)(C)OC(=O)c1ccccc1C(=O)O
inactive: Potency [1] | Potency [2] | Potency [3] | Potency [4]

CC(C)(O)CCCC1=CCC(C=O)CC1 (centres undefined)
inactive: Potency [1] | Potency [2] | Potency [3] | Potency [4]
